PubChem BioAssay AID1159580 (chemical genetic matrix, 2015)
Several values for one entry are separate records, joined by “and”; a condition that tells them apart may be missing. Identical values can stand only once. Among all 5,500 compounds or so, about 2,000 (36%) were called active. About 18% were inconclusive and are not listed. No stated cut-off is given here; in the data, active means normalized growth mostly below about 0.91 (no sharp cut-off); inconclusive means no clear call, values can overlap the other calls; inactive means mostly above about 0.92. The list shows a part of the results.

Experiment: chemical genetic growth profiling, strain panel (AID 1159580);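 further: tested at 20 µM; growth read once vehicle control cultures reached saturation at 30 °C; 1 = growth at the plate median or of vehicle wells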
Settings: S. cerevisiae deletion strains, growth OD

Measured: normalized growth

N#C/C(=C\c1cccc(O)c1)C(=O)O
inactive: locus YAL013W, strain DEP1, stronger effect = lower value 0.996 | locus YAL021C, strain ccr4, stronger effect = lower value 0.978 | locus YAL026C, strain drs2, stronger effect = lower value 0.985 | locus YAL030W, strain snc1, stronger effect = lower value 0.977 | locus YBL061C, strain skt5, stronger effect = lower value 0.976 | locus YBR009C, strain hhf1, stronger effect = lower value 1.03 | locus YBR021W, strain FUR4, stronger effect = lower value 1.02 | locus YBR023C, strain chs3, stronger effect = lower value 0.979 | locus YBR171W, strain sec66, stronger effect = lower value 0.995 | locus YBR229C, strain ROT2, stronger effect = lower value 0.961 | locus YBR231C, strain swc5, stronger effect = lower value 1.01 | locus YBR279W, strain paf1, stronger effect = lower value 0.987 | locus YCL016C, strain dcc1, stronger effect = lower value 0.966 | locus YCL029C, strain bik1, stronger effect = lower value 0.997 | locus YCL061C, strain MRC1, stronger effect = lower value 0.985 | locus YCL069W, strain vba3, stronger effect = lower value 1 | locus YCR088W, strain abp1, stronger effect = lower value 0.989 | locus YDL005C, strain med2, stronger effect = lower value 0.999 | locus YDL035C, strain GPR1, stronger effect = lower value 0.994 | locus YDL040C, strain nat1, stronger effect = lower value 0.99 | locus YDL074C, strain BRE1, stronger effect = lower value 0.981 | locus YDL101C, strain DUN1, stronger effect = lower value 0.974 | locus YDL134C, strain PPH21, stronger effect = lower value 0.992 | locus YDL185W, strain tfp1, stronger effect = lower value 0.98 | locus YDL192W, strain arf1, stronger effect = lower value 0.994 | locus YDR001C, strain nth1, stronger effect = lower value 0.988 | locus YDR069C, strain doa4, stronger effect = lower value 0.985 | locus YDR101C, strain arx1, stronger effect = lower value 1.01 | locus YDR137W, strain rgp1, stronger effect = lower value 0.977 | locus YDR150W, strain NUM1, stronger effect = lower value 0.974 | locus YDR159W, strain sac3, stronger effect = lower value 0.987 | locus YDR162C, strain NBP2, stronger effect = lower value 0.921 | locus YDR195W, strain ref2 1 | locus YDR297W, strain sur2, stronger effect = lower value 0.984 | locus YDR318W, strain mcm21, stronger effect = lower value 1.03 | locus YDR334W, strain swr1, stronger effect = lower value 0.981 | locus YDR335W, strain msn5, stronger effect = lower value 0.982 | locus YDR388W, stronger effect = lower value 0.999 | locus YDR392W, strain spt3, stronger effect = lower value 0.933 | locus YDR502C, strain sam2, stronger effect = lower value 0.997 | locus YEL003W, strain gim4, stronger effect = lower value 0.997 | locus YEL037C, strain rad23, stronger effect = lower value 0.997 | locus YEL061C, strain CIN8 (second series), stronger effect = lower value 0.989 | locus YEL061C, strain CIN8, stronger effect = lower value 0.985 | locus YER015W, strain faa2, stronger effect = lower value 0.975 | locus YER016W, strain bim1, stronger effect = lower value 0.949 | locus YER110C, stronger effect = lower value 0.942 | locus YER111C, strain swi4, stronger effect = lower value 0.971 | locus YER155C, strain BEM2 (second series), stronger effect = lower value 1.04 | locus YER155C, strain BEM2, stronger effect = lower value 0.986 | locus YER167W, strain BCK2, stronger effect = lower value 1.05 | locus YFR010W, strain ubp6, stronger effect = lower value 1.01 | locus YGL078C, strain dbp3, stronger effect = lower value 0.976 | locus YGL086W, strain mad1, stronger effect = lower value 1.03 | locus YGL167C, strain pmr1, stronger effect = lower value 0.99 | locus YGL173C, strain kem1, stronger effect = lower value 1.01 | locus YGL227W, strain vid30, stronger effect = lower value 0.985 | locus YGL240W, strain doc1, stronger effect = lower value 0.986 | locus YGL248W, strain PDE1, stronger effect = lower value 0.984 | locus YGL253W, strain hxk2, stronger effect = lower value 0.975 | locus YGR078C, strain PAC10, stronger effect = lower value 0.996 | locus YGR135W, strain pre9, stronger effect = lower value 0.993 | locus YGR229C, strain SMI1, stronger effect = lower value 1.02 | locus YGR252W, strain gcn5, stronger effect = lower value 1.07 | locus YHR013C, strain ard1, stronger effect = lower value 0.962 | locus YHR027C, strain rpn1, stronger effect = lower value 0.984 | locus YHR030C, strain SLT2, stronger effect = lower value 0.999 and 0.994 | locus YHR079C, strain IRE1 (second series), stronger effect = lower value 1 | locus YHR079C, strain IRE1, stronger effect = lower value 0.969 | locus YHR094C, strain hxt1, stronger effect = lower value 0.993 | locus YHR129C, strain ARP1, stronger effect = lower value 1 | locus YHR142W, strain chs7, stronger effect = lower value 0.971 | locus YHR200W, strain rpn10, stronger effect = lower value 1 | locus YIL066C, strain RNR3, stronger effect = lower value 0.989 | locus YIL073C, strain SPO22, stronger effect = lower value 1.1 | locus YIL125W, strain kgd1, stronger effect = lower value 0.989 | locus YIR030C, strain dcg1, stronger effect = lower value 0.991 | locus YJL092W, strain hpr5, stronger effect = lower value 0.987 | locus YJL095W, strain BCK1 (second series), stronger effect = lower value 0.984 | locus YJL095W, strain BCK1, stronger effect = lower value 1.01 and 0.978 | locus YJL115W, strain asf1, stronger effect = lower value 0.97 | locus YJL129C, strain trk1, stronger effect = lower value 0.925 | locus YJL134W, strain LCB3, stronger effect = lower value 0.987 | locus YJL154C, strain vps35, stronger effect = lower value 0.985 | locus YJL164C, strain tpk1, stronger effect = lower value 0.987 | locus YJL166W, strain qcr8, stronger effect = lower value 1 | locus YJL168C, strain set2, stronger effect = lower value 0.995 | locus YJL187C, strain SWE1 (second series), stronger effect = lower value 0.966 | locus YJL187C, strain SWE1, stronger effect = lower value 0.997 | locus YJR043C, strain POL32, stronger effect = lower value 1.04 | locus YJR066W, strain TOR1, stronger effect = lower value 0.98
